# G9a inh: G9a (human) methyltransferase inhibition; Potency, µM (series often up to 102 µM), usual class: inhibitors; G9a H3K9 monomethylation, AlphaScreen, 2 h; actives 8.8% (n = 350,000); AID 504332; also: nearly all actives have a fitted effect of over 75% in size
# Target sequence (Q96KQ7 913-1193 limits assumed): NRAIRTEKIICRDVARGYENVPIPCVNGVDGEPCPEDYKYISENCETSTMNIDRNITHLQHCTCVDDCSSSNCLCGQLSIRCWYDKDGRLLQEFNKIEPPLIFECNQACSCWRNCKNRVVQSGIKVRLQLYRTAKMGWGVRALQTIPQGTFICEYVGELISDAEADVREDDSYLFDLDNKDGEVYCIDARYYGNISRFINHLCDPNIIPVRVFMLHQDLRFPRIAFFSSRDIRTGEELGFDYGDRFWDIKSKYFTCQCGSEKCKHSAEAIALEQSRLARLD
#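 Quantitative HTS format: methyltransferase activity on a biotin-tagged H3K9 peptide is measured by AlphaScreen, using a rabbit anti-monomethyl-H3K9 antibody with streptavidin donor and anti-IgG acceptor beads. Final levels are 20 nM enzyme, 500 nM peptide, 20 uM SAM; 2 h RT.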
# BAZ2B block: inhibitors of human BAZ2B bromodomain; Q9UIF8; AlphaScreen BAZ2B-H3K14Ac peptide displacement; Potency, µM (titrated, usually from 114 µM), hits mostly inhibitors; actives 4.4% (n = 360,000); also: nearly all actives have a fitted effect of over 60% in size
#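 Inhibition is scored as reduced AlphaScreen emission. The BAZ2B/b-H3(5-23)K14Ac complex (50 nM each) in PBS pH 7.4, 0.01% Tween-20 meets compound (up to 110 uM) for 30 min at RT before bead addition.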
# JMJD2A Tudor: JMJD2A Tudor domain (human) inhibition; actives 4.4% (n = 390,000); AlphaScreen JMJD2A-Tudor / H3K4me3 peptide binding; Potency, µM (top dose mostly 114 µM), usual class: inhibitors; also: nearly all actives have a fitted effect of over 50% in size
# Sfp PPTase inh: inhibitors of Bacillus subtilis Sfp phosphopantetheinyl transferase; Biochemical Sfp PPTase activity, qHTS; Q9F4F7; Potency, µM, usual class: inhibitors; actives 3.5% (n = 310,000);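 also: the enzyme is Sfp with the accession as filed and its product quenches rhodamine fluorescence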
#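 With Hepes-Na pH 7.6 buffer containing 10 mM MgCl2, Sfp (15 nM) modified BHQ-2-YbbR (12.5 uM) using rhodamine-CoA (5 uM). Two reads 30 minutes apart at 525/598 nm yielded each well's rate.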
# HP1b chromo inh: HP1-beta chromodomain-methylated histone interaction inhibition. P83916. AlphaScreen HP1-beta / biotin-H3K9me3 peptide binding. Potency, µM (titrated, usually from 114 µM), usual class: inhibitors. actives 0.56% (n = 390,000); also: nearly all actives have a fitted effect of over 70% in size
# Target sequence (P83916 whole entry, looked up): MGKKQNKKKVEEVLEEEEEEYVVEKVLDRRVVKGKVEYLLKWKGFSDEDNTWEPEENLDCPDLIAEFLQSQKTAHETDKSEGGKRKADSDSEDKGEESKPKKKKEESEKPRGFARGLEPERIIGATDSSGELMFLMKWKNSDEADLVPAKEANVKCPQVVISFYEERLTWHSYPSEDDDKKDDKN
#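 HP1-beta protein (50 nM final) preincubated 30 min at room temperature with biotinylated H3(1-18)K9me3 peptide (50 nM) in PBS pH 7.4, 0.01% Tween-20, then compound added for 30 min. AlphaScreen streptavidin donor/nickel chelate acceptor beads (10 ug/mL final), 30 min dark, luminescence read.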
# Numbers stand for hits; - = inactive; ? = inconclusive; . = no result shown; ! = not confirmed by another sample; [ ] = dose if it differs, or a comment. The list is not random: actives were taken first. Their share in the collection is about 12%. Calls follow the shape of the dose curve; as a rule, active = well fitted curve in the direction sought with a large enough effect; inconclusive = small, poorly fitted or top-dose-only effect, or another doubt; inactive = no such curve, though single readings can be large; an effect the other way counts as inactive or inconclusive.
SMILES,G9a inh,BAZ2B block,JMJD2A Tudor,Sfp PPTase inh,HP1b chromo inh
Cc1ccc2occ(CC(=O)N3CCN(c4cccc(Cl)c4)CC3)c2c1,-,-,-,.,-
COCCNC(=O)c1cccc(Nc2nc3ccccc3n3nnnc23)c1,-,-,-,.,-
COc1ccc(-n2cc(C(=O)NCCc3cc(OC)ccc3OC)c3ccccc3c2=O)cc1,?,?,50µM,.,-
Cc1ccc(S(=O)(=O)N2CCc3cc(C(=O)N(C)Cc4ccccc4)ccc32)cc1,-,-,-,.,-
O=C1c2ccccc2C(=O)c2cc(S(=O)(=O)Nc3cccc4cccnc34)ccc21,.,.,?,-,.
CCN1CCN(c2nc3c(C)cccn3c(=O)c2/C=C(\C#N)S(=O)(=O)c2ccc(Cl)cc2)CC1,32µM,?,?,-,?
Cc1cccc(OCC(=O)NNC(=O)c2ccccc2OCc2c(C)noc2C)c1,-,-,-,.,-
COC(=O)C1=C(C)NC(C)=C([N+](=O)[O-])[C@H]1c1ccccc1C(F)(F)F,.,.,.,-,.
Oc1cccc(Nc2cc(-c3ccccc3)ncn2)c1,?,50µM,-,.,-
COc1ccccc1NC(=O)/C=C/c1ccc(OC)c(S(=O)(=O)N2CCOCC2)c1,-,-,-,-,-
O=C(O)CN1C(=O)/C(=C\c2cccc(OC(=O)c3ccco3)c2)SC1=S,-,-,-,-,-
CNC(=O)c1nn(-c2ccc(C)cc2)ccc1=O,-,-,-,-,-
COc1cc2c(cc1OC)CN(Cc1cc(=O)oc3c(C)c(C)ccc13)CC2,25µM,-,-,-,-
O=C(/C=C/c1ccc(Cl)cc1)N(Cc1ccccc1)C1CCS(=O)(=O)C1 (centres undefined),-,-,-,-,-
Cn1c(=O)cc(OCCCC(=O)Nc2ccccn2)c2ccccc21,-[12.7 µM],?,-,-,-
O=[N+]([O-])c1ccc(O)c(/C=N\N=C2c3ccccc3-c3ccccc32)c1,?,?,-,-,-
CN1C(=O)N(CC(=O)Nc2cccc(S(=O)(=O)N(C)c3ccccc3)c2)C(=O)C12CCCCC2,56µM,-,-,.,-
O=C(Nc1ccccc1Cl)c1ccc(-c2ccccn2)s1,-,-,-,-,-
O=S(=O)(CCc1ccncc1)c1ccc(Cl)cc1,35µM,?,-,-,-
O=C1C=C(Nc2cccc3cccnc23)c2ccccc2C1=O,35.5µM,56.2µM,56.2µM,-,?
O=C(CSc1ncnc2c1oc1ccccc12)c1cccs1,-,-,-,-,-
COc1cc(C(=O)Nc2cc(C(F)(F)F)ccc2N2CCOCC2)ccc1OCC(=O)N1CCOCC1,?,-,-,.,-
CC(C)NC(=O)c1onc(CSc2ccc(F)c(F)c2)c1C(=O)O,-[0.501 µM],?,79µM,79µM,-
CCOP(=O)(OCC)C(NC(C)=O)C(=O)c1ccccc1 (centres undefined),-,-,-,-,-
O=C(CSc1nn(-c2ccccc2)c(=S)s1)Nc1ncccn1,-,-,-,-,-
SMILES,G9a inh,BAZ2B block,JMJD2A Tudor,Sfp PPTase inh,HP1b chromo inh
C(=NOCCc1ccccc1)c1cccnc1,.,.,-,.,-
COC(=O)C1=C(C)N(Cc2ccccc2)C(=NCc2ccc(OC)cc2)N[C@H]1c1cccc(F)c1,79.4µM,?,?,-,-
CCC(C)[C@H](N)c1nnc(SCc2ccc(Cl)c(Cl)c2)o1 (some centres undefined),8.9µM,?,-,.,-
COc1ccc(CC(=O)OCC(=O)NCc2ccco2)cc1OC,50.1µM,-,-,.,-
COc1cccc(C2c3[nH]c4ccccc4c3CCN2Cc2cnc(C)s2)c1OC (centres undefined),-,25.1µM,?,-,-
Nn1c(SC/C=C/c2ccccc2)nnc1-c1ccncc1,14.1µM,-,?,-,-
COc1ccc(C2CC(=O)c3cnc(NC(=O)c4cc(OC)cc(OC)c4)nc3C2)cc1 (centres undefined),?,-,-,-,-
CC(=NN(Cc1ccccc1)c1ccccc1)c1ccccc1,.,.,-,.,-
Cc1nn(-c2ccccc2)c(Cl)c1/C=N/N1CCN(c2ccccn2)CC1,-[0.0925 µM],-,-,-,-
CCOC(=O)c1c(N2C(=O)Nc3cc(Cl)c(Cl)cc3N2O)sc2c1CCCCC2,.,?,79µM,-,?
Cc1sc(N)nc1C12CC3CC(CC(C3)C1)C2,44.7µM,?,-,-,?
Cc1ccc(CNC(=O)N2CCN(c3ccc(C)cc3)CC2)cc1,?,-,-,-,-
Cc1c(CCC(=O)O)c(=O)oc2c(C)c3occ(-c4ccc(Br)cc4)c3cc12,45µM,56µM,?,-,?
COC(=O)C1=C(N)Oc2c(oc(CO)cc2=O)C1c1ccccc1F (centres undefined),-,-,-,-,-
Cc1cc(-c2csc(NCc3ccccc3)n2)c(C)n1C,8.9µM,40µM,45µM,?,-
O=c1cc(C(F)(F)F)nc(-n2[nH]c3c(c2=O)CCCC3)[nH]1,?,2.5µM,-,-,-
O=C(O)c1[nH]c2ccccc2c1C(c1cc(Cl)cc([N+](=O)[O-])c1O)c1c(C(=O)O)[nH]c2ccccc12,.,?,?,-,-
CC(=O)c1cc(-c2ccc(F)cc2)n(CCC(=O)NCc2ccccc2C)c1C,-,-,-,.,-
CC(C)(C)c1ccc(NC(=O)N2CCCN(c3c(Cl)cncc3Cl)CC2)cc1,-,-,-,-,-
COc1cc2c(cc1OC)CN(Cc1cc(=O)oc3cc(C)c(C)cc13)CC2,7.9µM,-,-,-,-
COc1ccc(C(=O)NCCN2CCOCC2)cc1[N+](=O)[O-],-,-,-,-,-
CCCCOc1ccc(C(=O)NCCc2cccs2)cc1,-,-,.,-,.
N=C1/C(=C\c2ccc(Br)o2)C(=O)N=C2SC(CC(=O)N3CCCCC3)=NN12,44.7µM,?,-,-,-
Cc1cc(Cl)ccc1-n1c(CCC(=O)O)ccc1-c1cccs1,?,44.7µM,?,.,-
CCCCCNc1nc2sc3c(c2c(=O)n1-c1cccc(Cl)c1)CCN(C)C3,50µM,-,-,-,-
SMILES,G9a inh,BAZ2B block,JMJD2A Tudor,Sfp PPTase inh,HP1b chromo inh
Cc1[nH]c2ccccc2c1NC(=O)CN1CCN(c2cccc(C(F)(F)F)c2)CC1,?,50µM,?,-,-
COc1ccc2oc(C(=O)OCC(=O)N(C)CC(=O)Nc3ccc(C)cc3)c(C)c2c1,50µM,-,-,.,-
CC1CCCCN1Cc1nc2ccccc2c(=O)[nH]1 (centres undefined),-[12.7 µM],-,79.4µM,-,-
COC(=O)C/C=N/N=C1/NC(=O)/C(=C/C(=O)O)S1,44.7µM,-,50.1µM,?,-
CN(C)c1ccc(/C=C2\C(=N)N3N=C(CC(=O)N4CCCCC4)SC3=NC2=O)cc1,-,?,?,-,-
COc1ccc(N=N/C(=C\O)C(=O)c2ccco2)cc1,?,39.8µM,-[11.4 µM],-,-
O=C(CSc1nnc(-c2cccc(S(=O)(=O)N3CCCC3)c2)n1-c1ccccc1)Nc1ccc(C(=O)O)cc1,?,50µM,?,-,-
CN(CC(=O)O)S(=O)(=O)/C=C/c1ccccc1,-,-,-,-,-
Cc1cccc(C)c1OCC(O)CNC(C)C (centres undefined),?,?,-,-,-
CCCCN(C)C/C(O)=C(\C#N)c1nc(-c2ccccc2)cs1,40µM,?,?,-,-
CC(=O)N1c2ccccc2C(=O)C1N1CCN(c2ccc(Cl)cc2)CC1 (centres undefined),-,-,-,.,-
O=C(OCc1ccccc1)N1CCC2CC1c1cc(-c3ccccc3)ccc12 (centres undefined),.,.,-,.,-
Cc1nnc(NC(=O)c2ccc(F)c(S(=O)(=O)N3CCOCC3)c2)s1,.,.,-,.,-
